High-throughput results (PubChem)
hcDAF12 agonist = activates DAF-12 receptor from parasite H. contortus; HEK293 hcDAF-12 lit1-tk-luc reporter, luminescence; 0% DMSO, 100% Δ7-dafachronic acid; activation, % at 6.8 µM; 370,000 tested, 1.4% active; AID 652067;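 active means activation above the mean of all tested compounds plus 3 SD, cut at about 5.5% in these data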;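 further: 100% = response to 3 µM Δ7-dafachronic acid high control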
hgDAF12 agonist = activates the H. glycines DAF-12 receptor ligand-binding domain; HEK293 GAL4-hgDAF12 UAS-luciferase reporter, agonist luminescence; normalized to butyrate control; activation, % at 6.8 µM; 370,000 tested, 1.8% active; AID 687014;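 active means activation above a cutoff set at the mean of all screened compounds plus 3 SD, cut at about 10% in these data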;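 further: 0% = DMSO wells and 100% = sodium butyrate wells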
DAX1 inh-1 = DAX1 (NR0B1) inhibition, primary screen; HEK293T StAR-luciferase reporter, SF-1/DAX-1 repression relief; inhibition, % at 6.8 µM; 370,000 tested, 1.1% active; AID 652010;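 active means inhibition above the mean over all tested compounds plus 3 SD, cut at about 3.6% in these data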;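 further: 0% = DAX-1 cells with DMSO and 100% = cells lacking DAX-1 with DMSO; higher inhibition means more luminescence from relief of DAX-1 repression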
DAX1 inh-2 = inhibitors of human orphan nuclear receptor DAX1 (NR0B1) | P51843 | HEK293 Gal4-DAX1 luciferase reporter, luminescence | inhibition, % at 6.75 µM | 340,000 tested, 0.99% active | AID 504766;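 active means inhibition above the mean over all tested compounds plus 3 SD, cut at about 4.2% in these data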;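 further: 0% = DAX1-transfected cells with DMSO and 100% = empty-vector control cells with DMSO; inhibition shows as a rise in luminescence from relieved DAX1 repression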
Target sequence (P51843 207-470 limits assumed): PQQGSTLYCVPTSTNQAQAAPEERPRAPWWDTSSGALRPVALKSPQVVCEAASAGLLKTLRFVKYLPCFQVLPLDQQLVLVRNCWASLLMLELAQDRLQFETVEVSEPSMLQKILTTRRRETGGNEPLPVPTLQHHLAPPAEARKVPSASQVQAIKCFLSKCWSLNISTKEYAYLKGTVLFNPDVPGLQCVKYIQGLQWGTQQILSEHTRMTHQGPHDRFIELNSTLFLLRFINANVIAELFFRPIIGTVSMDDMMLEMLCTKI
ssDAF-12 act = activators of S. stercoralis DAF-12 nuclear receptor | AID 652126 | HEK293 ssDAF-12/GRIP1 lit1-tk-luc reporter, luminescence; % of 3 µM dafachronic acid response | 370,000 tested, 1% active | activation, % at 6.8 µM;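 active means activation above the mean over all tested compounds plus 3 SD, cut at about 0.9% in these data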;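 further: 0% = DMSO-only wells and 100% = 3 µM delta7-dafachronic acid wells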
AHR act = activators of human aryl hydrocarbon receptor | 320,000 tested, 2.5% active | AID 2796 | activation, % at 5 µM | AHR-responsive luciferase reporter cells, luminescence | P35869; in the data active means activation above about 47%;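 further: 0% = vehicle wells and 100% = reference agonist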
LXR ag = counter-screen for hcDAF-12 agonists: agonists of human LXR-beta | activation, % at 6.8 µM | 3,400 tested, under 10 active | shares compounds with hcDAF12 agonist | AID 743027 | HEK293 Gal4-LXR tk-luc reporter, luminescence, 24 h; normalized: DMSO 0%, positive control 100%;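 active means mean percent activation of the reporter above a cutoff set as the average over tested compounds plus their standard deviation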
hcDAF12 ag = hcDAF-12 agonism, confirmation assay | shares compounds with hcDAF12 agonist | HEK293 hcDAF-12 lit1-tk-luc reporter, luminescence; % of Δ7-dafachronic acid response | activation, % at 6.8 µM | 3,400 tested, 61% active | AID 743032;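 active means mean activation across triplicate tests above the threshold derived from the earlier primary screen, cut at about 5.5% in these data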;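 further: 0% = DMSO only wells and 100% = 3 µM Δ7-dafachronic acid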
hgDAF12 conf = hgDAF-12 agonism, confirmation assay. activation, % at 6.8 µM. HEK293 GAL4-hgDAF12 luciferase reporter, agonist mode; percent of butyrate response. shares compounds with hgDAF12 agonist. 3,300 tested, 80% active;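 active means mean activation over triplicate wells above the hit cutoff derived from the earlier primary screen, cut at about 11% in these data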;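 further: 0% = DMSO low control and 100% = 2 mM sodium butyrate high control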
LXRb DAF12 ctr = activates human LXR-beta, counter-screen for DAF-12 agonists. shares compounds with hgDAF12 agonist. HEK293 Gal4-LXR luciferase reporter, 24 h. activation, % at 6.8 µM. 3,300 tested, under 10 active. AID 743051;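 active means mean activation of the triplicate above a set limit carried over from the primary screen, none filed active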
An asterisk follows results filed as active; . = not tested or not shown. Compounds with a hit are over-represented: about 5.7% of the library has one in this group of screens.

SMILES	hcDAF12 agonist	hgDAF12 agonist	DAX1 inh-1	DAX1 inh-2	ssDAF-12 act	AHR act	LXR ag	hcDAF12 ag	hgDAF12 conf	LXRb DAF12 ctr
CC(=O)Nc1ccc(/C=C/c2ccc3c([N+](=O)[O-])cccc3n2)cc1	1	10	0	0	-1	17	.	.	.	.
COC(=O)c1sccc1N/N=C/c1cccc(OC)c1O	12*	19*	3	-2	1.3*	24	2	9.0*	25*	1
COc1ccccc1COn1c(=O)c(-c2ccco2)[n+]([O-])c2ccccc21	0	0	-1	-2	-1	36	.	.	.	.
O=[N+]([O-])c1cccnc1N/N=C/c1ccccc1O	9.2*	15*	3.8*	-1	0	-1	1	4	10	1
Cc1ccc2cc(NC(=O)c3cccc(F)c3)ccc2n1	8.2*	15*	3	3	0	-4	1	4	20*	1
Nc1ccccc1SCc1cn2ccccc2n1	7.4*	14*	4.2*	1	1.4*	14	1	5	14*	0
OC(c1ccc(Cl)cc1)c1ncc(-c2ccccc2F)[nH]1 (stereo not given)	1	2	1	.	-1	.	.	.	.	.
O=C(O)C(=O)/C(=C\c1ccsc1)c1ccc2ccccc2n1	23*	16*	3	2	3.2*	77*	1	14*	20*	1
COc1ccc(OCC(=O)Nc2ccc3c(c2)OCO3)cc1	0	3	1	1	-1	3	.	.	.	.
CC(=O)N(CN1C(=O)c2ccccc2C1=O)c1cccc(C)c1	-2	1	0	0	-1	2	.	.	.	.
Cc1cc(C(=O)NCC(=O)OCC(=O)N(C(C)C)C(C)C)ccc1[N+](=O)[O-]	0	-2	1	-1	-1	-1	.	.	.	.
CCCS(=O)(=O)NCc1cn2c(C)csc2n1	10*	15*	3.8*	4	1.1*	12	0	4	6	0
Cc1ccc2nc(NC(=O)c3ccccc3F)sc2c1	13*	19*	2	-1	1.6*	1	2	15*	20*	1
Cc1cc(C(=O)Nc2ccc3ccccc3c2)oc1C	7.3*	19*	3	2	1	16	1	6.9*	19*	1
CSc1nc2ccc(NC(=O)c3ccccn3)cc2s1	10*	16*	3.9*	-1	1.3*	12	2	7.8*	17*	1
O=C(NCC1CCCO1)c1cccc(S(=O)(=O)N(Cc2ccccc2)c2ccccc2)c1 (stereo not given)	-1	-1	-2	0	-1	1	.	.	.	.
Cc1c(C(=O)Nc2ccc(Oc3ccccc3)cc2)sc2nc3n(c(=O)c12)CCC3	-3	-3	-2	-3	-2	-7	.	.	.	.
O=C(Nc1cc2ccccc2oc1=O)c1ccccc1	11*	15*	2	.	0	-7	1	9.2*	5	1
CCC(Oc1ccccc1)C(=O)N1CCN(C(=O)C(CC)Oc2ccccc2)CC1 (stereo not given)	-1	-1	0	0	-1	-2	.	.	.	.
Cc1nc2ccc(NC(=O)c3ccc(F)cc3F)cc2c(=O)[nH]1	3	4	0	.	0	.	.	.	.	.
Cc1ccc(N/C=C(/C#N)c2ccsc2)cc1C	7.2*	15*	2	3	1.5*	-8	1	8.1*	22*	1
O=C1CC(=O)Nc2cc(S(=O)(=O)N3CCN(c4ccc([N+](=O)[O-])cc4)CC3)ccc2N1	2	0	0	1	-1	0	.	.	.	.
c1ccc(Nc2scc(-c3ccccc3)[n+]2Cc2ccco2)cc1	7.3*	14*	3	5.1*	0	37	1	4	16*	1
Cc1cc2ccccc2n1CCNC(=O)C1CC1	4	-2	-1	1	0	8	.	.	.	.
COc1ccc(NC(=S)Nc2ccccn2)c(OC)c1	0	6	0	1	0	33	.	.	.	.
SMILES	hcDAF12 agonist	hgDAF12 agonist	DAX1 inh-1	DAX1 inh-2	ssDAF-12 act	AHR act	LXR ag	hcDAF12 ag	hgDAF12 conf	LXRb DAF12 ctr
CC(=O)OC(C)=O	-2	0	1	1	-1	0	.	.	.	.
c1csc(C2=NNC(=NC3CCCCC3)SC2)c1	10*	17*	3	.	1.5*	26	1	6	16*	1
COc1ccc(-c2cc(C(=O)Nc3cccnc3Cl)no2)cc1	-1	-1	0	0	-1	-1	.	.	.	.
COc1ccc(-c2cc3cccc(OC)c3oc2=O)cc1	7.3*	16*	3	-1	0	8	2	7.8*	24*	1
Fc1ccc2nncc(SCc3ccccc3Cl)c2c1	0	0	1	1	-2	.	.	.	.	.
CC(=O)c1ccc(N(C(=O)Cn2nnc(-c3ccccc3)n2)C(C(=O)NC2CCCCC2)c2ccccn2)cc1 (stereo not given)	-2	0	0	-1	-1	1	.	.	.	.
Cc1csc(NC(=O)c2ccc(C(=O)Nc3nc(C)cs3)cc2)n1	.	.	.	.	.	18	.	.	.	.
COc1ccc2nc(NC(=O)c3cnccn3)sc2c1	8.6*	15*	3.6*	0	1.1*	13	1	5	15*	1
Cc1ccc(/C(=N/Nc2ncnc3ccccc23)C(=O)O)cc1	17*	18*	3.7*	3	1.9*	59*	0	6.3*	12*	0
COc1cccc(NC(=O)Nc2nc(SC(C)(C)C)ns2)c1	-2	-1	-1	-3	-2	21	.	.	.	.
c1cncc(-c2noc(-c3ccc4ccccc4c3)n2)c1	8.8*	17*	3	0	1.0*	15	1	5	19*	1
Cc1nn(C(=O)CNS(=O)(=O)c2ccccc2)c(C)c1Sc1ccc(Cl)cc1	1	1	0	-2	-1	0	.	.	.	.
